PostGolgi yeast: growth inhibition of a yeast mutant, post-Golgi transport screen; post-Golgi transport phenotypic cell assay; inhibition, % at 10 µM; 98,000 compounds, 0.9% hits; AID 739;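 also: yeast cells grown in 1536-well plates; yeast grown about 18 h at 30C before absorbance read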
CYP2C19 activ: activators of human cytochrome P450 2C19; activation factor at 5 µM; P33261; 96,000 tested, under 10 active; recombinant CYP2C19, luciferin-H EGE luminescence; stronger effect = higher value; 0 = fully inhibited enzyme, 1 = untreated enzyme;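 active = activation factor of at least 2 at 5 µM in the primary screen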;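 also: 0 = wells with 2.5 mM tranylcypromine and 1 = vehicle-only wells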
Target sequence (P33261 whole entry, looked up): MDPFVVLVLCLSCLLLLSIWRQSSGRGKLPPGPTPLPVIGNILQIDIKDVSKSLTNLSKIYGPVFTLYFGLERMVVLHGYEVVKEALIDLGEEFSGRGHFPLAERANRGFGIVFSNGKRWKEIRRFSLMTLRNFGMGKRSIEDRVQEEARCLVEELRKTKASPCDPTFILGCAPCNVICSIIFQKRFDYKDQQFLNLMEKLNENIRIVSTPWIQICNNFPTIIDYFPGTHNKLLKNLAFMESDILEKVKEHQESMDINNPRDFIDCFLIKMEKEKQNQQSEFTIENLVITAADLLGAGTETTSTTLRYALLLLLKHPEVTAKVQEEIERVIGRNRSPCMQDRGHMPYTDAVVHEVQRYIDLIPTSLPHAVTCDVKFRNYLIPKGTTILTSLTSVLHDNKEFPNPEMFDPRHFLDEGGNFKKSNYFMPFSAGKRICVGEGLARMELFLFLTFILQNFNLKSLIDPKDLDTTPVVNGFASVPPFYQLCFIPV
CYP2C9 activ: activators of human CYP2C9. P11712. activation factor at 5 µM. recombinant CYP2C9, luciferin-H conversion, luminescence; stronger effect = higher value; factor 1 = untreated enzyme, 0 = blocked. 96,000 compounds, 1.4% hits;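 active = activation factor of 2 or more for CYP2C9 at a 5 µM dose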;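 also: 0 = sulfaphenazole-blocked wells and 1 = vehicle-only wells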
PostGolgi ctrl: growth of the yeast control strain, post-Golgi counter-screen; efflux-deficient yeast background strain, growth absorbance A615, 16 h; inhibition, % at 10 µM; 98,000 compounds, 5% hits
CYP2C9 inhib: inhibitors of human CYP2C9; inhibition, % at 5 µM; P11712; 96,000 compounds, 20% hits; CYP2C9 Supersomes, luciferin-H conversion, luminescence;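 active = blocking of liver enzyme CYP2C9 beyond about 50% at 5 µM, limit read from the data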
CYP2C19 inhib: human CYP2C19 inhibition; P33261; CYP2C19 Supersomes, luciferin-H EGE luminescence, 30 min; inhibition, % at 5 µM; 96,000 compounds, 21% hits; AID 778;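 active = CYP2C19 inhibition above a set limit at 5 µM in the primary screen, cut at about 50% in these data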;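 also: plate controls were negative control wells for no effect and 2.5 mM tranylcypromine positive control for full effect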
Active calls of the source: *; . = no result shown. An excerpt weighted towards active compounds, which were near 32% of everything screened. Rule as the data show it, unless noted: active = inhibition above about 30%; inactive = the rest.

SMILES	PostGolgi yeast	CYP2C19 activ	CYP2C9 activ	PostGolgi ctrl	CYP2C9 inhib	CYP2C19 inhib
CCOc1ccc(-c2nc(N)ncc2Oc2ccccc2Br)c(O)c1	3	0.8	0.9	55*	6	17
O=C(Nc1ccc(Cl)cn1)C1CCCN1S(=O)(=O)c1ccc(Cl)cc1 (configuration not stated)	20	0.6	0.3	19	74*	43
CCOc1ccc(CC2S/C(=N/c3ccccn3)NC2=O)cc1 (configuration not stated)	24	0.3	0.8	13	22	72*
O=S(=O)(NC1CC2CCC1C2)c1ccc(Br)s1 (configuration not stated)	90*	0.4	0.2	91*	84*	64*
CCNC(=O)c1ccc(C2SCC(=O)N2Cc2ccco2)cc1 (configuration not stated)	1	1.1	1	9	2	-10
Cc1ccc(-n2c3c(cc(C(=O)Nc4cccc(C)n4)c2=O)C(=O)CCC3)cc1	.	1.1	1.1	.	-10	-9
O=C(Oc1cccnc1)c1ccc(Cl)c(Cl)c1	-8	1.1	1	10	-2	-10
CCOC(=O)n1c(=O)n(Cc2c(Cl)cccc2Cl)c2ccccc21	7	0.4	0.5	9	48	61*
C/C(=N\O)c1ccc2c3ccccc3n(C)c2c1	-4	0.7	0.5	31*	55*	34
CC(C)Cn1c(=O)c(C(=O)Nc2ccccc2S(N)(=O)=O)c(O)c2ccccc21	4	0.9	0.8	30*	21	7
CCOc1nc(NCCc2ccc(OC)c(OC)c2)nc(N2CCN(c3ccc(OC)cc3)CC2)n1	-9	0.5	0.7	4	31	46
Cc1sc(Nc2ccc([N+](=O)[O-])cc2)nc1-c1c(C)n(C)n(-c2ccccc2)c1=O	-3	0.6	0.8	2	22	39
Cc1cccc(Cc2c(C)nc3c(C(=O)NCc4ccco4)cnn3c2C)c1	3	0.5	0.4	33*	56*	50*
Cc1ccc(Oc2nn[nH]n2)cc1	3	1.1	0.3	8	70*	-5
Cc1ccccc1N1C(=O)c2cccc3c(N(C)CCO)ccc(c23)C1=O	-2	0.5	0.9	11	15	50*
N#Cc1c(NC(=O)c2ccncc2)sc2c1CCC2	2	0.3	0.5	31*	53*	73*
Cc1ccccc1Oc1ccc(Oc2ccccc2C)nn1	-1	0.7	1.6	15	-61	26
CCCN(Cc1ccccc1)S(=O)(=O)c1ccc(N2C(=O)CCC2=O)cc1	-1	0.8	0.6	5	42	24
Cc1nc2c(-c3ccc(F)cc3)c(C)nn2c(C)c1CCC(=O)N1CCC(Cc2ccccc2)CC1	5	0.7	0.5	32*	51*	30
Cc1cc(C)n(-c2cc(N3CCN(S(=O)(=O)c4ccc(C)c(C)c4)CC3)ccc2[N+](=O)[O-])n1	-1	0.9	0.8	-11	24	10
N#Cc1cc2c(nc1SCC(=O)Nc1sc3c(c1C#N)CCC3)CCCC2	8	1	0.8	-3	19	3
COc1ccc(NC(=O)CN(c2ccc(C(C)C)cc2)S(=O)(=O)c2c(C)noc2C)cc1OC	-1	0.5	1	11	2	52*
CC(C)CNc1c(N)c(=O)oc2ccccc12	12	1	0.9	0	12	0
N#Cc1ccc(-c2ccc3c(c2)OCO3)nc1SCC(=O)OCc1ccccc1	-2	1.2	0.1	10	92*	-24
CN1CC(=O)Nc2ccc(F)cc2C1=O	9	1	1.1	9	-10	0
O=C(Nc1ccc2ccccc2c1)c1onc2c1CCCC2	-4	1.1	1.2	7	-15	-10
CCc1ccc(NC(=O)CCNS(=O)(=O)c2cccc3nonc23)cc1	-1	0.7	0.4	1	55*	27
CS(=O)(=O)N(CC(=O)N1CCN(c2ccccc2F)CC1)c1cccc(C(F)(F)F)c1	-4	0.9	1.7	5	-74	7
Nc1nnc(-c2ccccc2Cl)s1	0	0.9	1.4	3	-38	15
CCOC(=O)Cn1c(=O)oc2cc(S(=O)(=O)Nc3cccc(C)c3)ccc21	10	0.5	0.5	21	54*	50*
